Platelet DG rel: inhibitors of platelet dense granule secretion, primary screen, cell-based, MLPCN, human platelets; human platelet-rich plasma, SFLLRN dense granule ATP release, luminescence; hit rate 0.22% among 300,000; inhibition, %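 (compounds screened at 7.5 µM in platelet-rich plasma)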;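 active means mean replicate score, as percent of positive control, at or above 50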
HSP90 refold inh: HSP90 inhibitors, primary screen, cell lysate, luminescence. Heat shock protein HSP 90 (rabbit reticulocyte lysate; luciferase refolding). Rabbit reticulocyte lysate, luciferase refolding luminescence, 3 h. inhibition, % at 5.6 µM. hit rate 0.91% among 290,000. AID 1789, 2009;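 active means inhibition above the screen-wide mean plus 3 SD, computed separately per campaign, cut at about 16% in these data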;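 further: 0% = DMSO wells and 100% = 60 µM geldanamycin wells; inhibitors lower the luminescence because luciferase stays unfolded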
SENP7 inh: SENP7 protease inhibitors, primary screen, biochemical, luminescence, uHTS; recombinant SENP7, Z-RLRGG-aminoluciferin luminescence, 40 min; hit rate 1.5% among 330,000; inhibition, % at 5 µM; AID 434973, 2010;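 active means inhibition above about 50% at the single test dose, limit read from the data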;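 further: plate controls were DMSO with enzyme for no effect and no enzyme buffer wells for full effect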
SENP8 block-1: SENP8 protease inhibitors, primary screen, biochemical, luminescence. Sentrin-specific protease 8 (Homo sapiens), Q96LD8. purified SENP8, Z-RLRGG-aminoluciferin cleavage. inhibition, % at 10 µM. hit rate 1.2% among 330,000. AID 2540, 2010; in the data active means inhibition above about 50%
SENP6 inh: SENP6 protease inhibitors, primary screen, biochemical, luminescence, uHTS. Sentrin-specific protease 6 (Homo sapiens), Q9GZR1. Recombinant SENP6 catalytic domain, aminoluciferin luminescence. inhibition, % at 10 µM. hit rate 1.8% among 330,000. AID 2599, 2010;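 active means inhibition above about 50% at the single tested dose, limit read from the data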;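 further: plate controls were DMSO wells with enzyme for no effect and DMSO wells lacking enzyme for full effect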
Target sequence (Q9GZR1 628-1112 limits assumed): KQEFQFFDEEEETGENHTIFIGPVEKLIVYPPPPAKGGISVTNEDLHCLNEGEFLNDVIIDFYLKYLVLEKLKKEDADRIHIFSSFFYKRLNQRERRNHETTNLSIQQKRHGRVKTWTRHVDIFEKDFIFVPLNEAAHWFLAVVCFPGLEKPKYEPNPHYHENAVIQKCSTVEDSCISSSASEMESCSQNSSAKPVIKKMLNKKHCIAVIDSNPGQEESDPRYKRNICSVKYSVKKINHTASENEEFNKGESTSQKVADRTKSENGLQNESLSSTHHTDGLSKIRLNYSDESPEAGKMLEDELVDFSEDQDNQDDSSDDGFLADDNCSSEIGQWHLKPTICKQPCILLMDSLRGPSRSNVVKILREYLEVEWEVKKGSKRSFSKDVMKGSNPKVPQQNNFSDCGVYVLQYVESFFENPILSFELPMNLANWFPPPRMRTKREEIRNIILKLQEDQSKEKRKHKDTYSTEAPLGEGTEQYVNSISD
SENP8 block-2: human SENP8 protease inhibitors, primary screen, biochemical, fluorescence, Nedd8 protein substrate, uHTS. AID 602440, 2012. Sentrin-specific protease 8 (Homo sapiens), Q96LD8. recombinant SENP8. hit rate 0.64% among 360,000. inhibition, % at 20 µM; in the data active means inhibition mostly above about 40%, no sharp cut-off; inactive means mostly below about 27%
HSP90 confirm: HSP90 inhibitors, confirmation, cell lysate, luminescence | rabbit reticulocyte lysate, luciferase refolding luminescence, 3 h | AID 1846, 2009 | inhibition, % at 5.9 µM | shares compounds with HSP90 refold inh | hit rate 64% among 2,300; in the data active means inhibition above about 18%;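 further: 0% = vehicle wells and 100% = reference inhibitor wells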
FLuc counter: firefly luciferase inhibitors, HSP90 counter-screen, confirmation, artefact control for HSP90 inhibitor project, biochemical, luminescence, triplicate; shares compounds with HSP90 refold inh; inhibition, % at 5.9 µM; purified native firefly luciferase; hit rate 48% among 2,300;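 active means inhibition above the mean inhibition of all tested sample wells plus 3 SD, cut at about 10% in these data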;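 further: 0% = DMSO with luciferase and 100% = wells lacking luciferase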
Active calls of the source: *; . = not tested or not shown. Most compounds without a hit are left out; they make up all but 2.8% or so of the library.

SMILES	Platelet DG rel	HSP90 refold inh	SENP7 inh	SENP8 block-1	SENP6 inh	SENP8 block-2	HSP90 confirm	FLuc counter
COc1ccc(C(=O)c2sc3nc(-c4ccccc4)ccc3c2N)cc1	4.8	-6.0	-4.4	-11.0	-4.5	-143.6	.	.
c1ccc(-c2nnc(-c3ccccn3)nc2NC2CCCCC2)cc1	-4.9	21.6*	1.1	1.2	-3.2	18.7	16.3*	-12.0
CCOC(=O)C1CCCN(C(=O)c2ccc3nc(-c4cccc(OC)c4)oc3c2)C1 (stereo unspecified)	7.5	20.8*	37.3	13.1	47.7	-4.1	36.4*	25.0*
Cc1cc(C)c(C#N)c(SCc2nnc(-c3ccccc3)o2)n1	2.9	67.1*	-4.9	-8.2	-22.0	-14.2	58.0*	33.1*
CSc1cccc(NC(=S)N2CCC(N(C)C(C)C)CC2)c1	3.3	2.0	-5.1	-3.5	-9.6	11.8	.	.
c1ccc(CSc2nnc3ccc(-c4ccncc4)nn23)cc1	-3.7	2.4	-11.4	-10.5	-6.3	28.9	.	.
COc1ccc(NC(=O)C2(C)CCN2CCc2ccccc2)cc1OC (stereo unspecified)	.	.	.	.	.	11.6	.	.
COc1nc(N)nc(N)c1NS(=O)(=O)c1ccc(C)cc1	2.0	-1.0	-7.3	-9.2	-14.1	10.2	.	.
COC(=O)c1ccccc1OCCCOc1ccc(C=O)cc1OC	-8.9	60.3*	0.8	4.6	7.0	0.8	70.2*	-10.4
Cc1ccccc1NC(=O)c1cccc(C(F)(F)F)c1	-31.9	-2.7	-3.8	-15.0	-26.1	-2.6	.	.
CCOc1ccc(CN2CCN(Cc3cc4ccccc4o3)CC2CCO)cc1 (stereo unspecified)	-4.8	60.5*	-12.6	-3.2	-3.7	26.6	2.5	-2.1
Cc1[nH]c(=O)c(C#N)c(C)c1CCC(=O)NCc1cccc(C(F)(F)F)c1	17.4	0.6	-9.3	-8.6	-10.3	-64.9	.	.
CCn1c(=O)cc(OCC(=O)NCCc2ccc(OC)c(OC)c2)c2ccccc21	-5.3	48.5*	1.6	7.1	-1.0	-1.8	-4.3	-15.6
CCC(=O)C1CCCN(C(=O)c2ccc3nc(-c4cccc(OC)c4)oc3c2)C1 (stereo unspecified)	7.0	24.6*	9.6	-6.3	23.9	-1.5	32.0*	15.1*
CN(C)S(=O)(=O)Oc1ccsc1C(=O)Nc1ccc(Cl)c(Cl)c1	-0.3	20.5*	-1.1	-10.2	-16.5	9.3	6.2	-2.1
CC(C)NC(=O)C(=O)Nc1cc2c3c(c1)C(C)C(=O)N3CCC2 (stereo unspecified)	1.0	1.2	5.2	4.0	-10.0	10.7	.	.
Cc1c(/C(O)=C2/C(=O)C(=O)N(Cc3cccnc3)C2c2cccs2)cnn1-c1ccccc1 (stereo unspecified)	-2.1	55.0*	-4.2	-2.1	-7.3	-76.6	55.5*	52.7*
C[C@H](NS(=O)(=O)c1ccccc1F)C(=O)OCC(=O)Nc1ccc2c(c1)OCCO2	.	.	3.2	-5.2	0.0	2.8	.	.
Cc1cc(C)c2nc(N3CCCC(C(=O)NC4CCCC4)C3)sc2c1 (stereo unspecified)	6.5	1.1	-2.4	-2.2	-0.8	-4.2	.	.
N#CC1=C(N)Oc2n[nH]c(-c3ccncc3)c2C1c1ccsc1 (stereo unspecified)	0.9	17.0*	-9.9	-2.3	-11.6	18.9	-0.7	-7.4
CCOc1ncccc1C(=O)Nc1c(C)n(C)n(-c2ccccc2)c1=O	-2.1	-1.8	-8.8	-5.2	-7.6	9.4	.	.
COc1ccccc1C(=O)NC(=S)Nc1cccnc1Cl	-0.8	54.6*	3.7	6.9	15.8	12.4	22.8*	11.5*
O=C(NCc1ccc(Cl)cc1)N1CCN(S(=O)(=O)c2ccccc2)CC1	-5.7	38.0*	3.7	1.1	-3.6	5.0	-1.4	-5.7
COC(=O)c1cc2c(N)c(C(=O)c3ccccc3)sc2nc1C(OC)OC	8.2	5.3	3.7	4.4	-31.8	-104.9	.	.
